Results: PubChem BioAssay AID485344 (National Center for Advancing Translational Sciences (NCATS), 2010)
Several values for one entry are separate records, joined by “and”; a condition that tells them apart may be missing. Equal values may be shown once. About 6,900 (2%) of roughly 340,000 compounds were called active. Rule as the data show it: active = inhibition above about 30%; inactive = below that, where a call was filed. The full list was thinned out, with actives kept by preference. Where a structure was tested more than once in an assay, its records may differ in their call.

What follows are molecules tested against D(2) dopamine receptor (Homo sapiens) (UniProt P14416) (assay: HTS Assay for Allosteric Antagonists of the Human D2 Dopamine Receptor: Primary Screen for Antagonists). Conditions: HEK293 TREx D2 cells, calcium flux, dopamine EC80; at 10 µM; stronger effect = higher value.
In short: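 Cells plated overnight at 30 C with tetracycline; no-wash calcium dye, 30–90 min RT; 10 s baseline; compound pinned; 180 s read; EC80 dopamine added; another 180 s read.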
Also: 0% is about no effect.

Sequence of D(2) dopamine receptor (Homo sapiens) (P14416 whole entry, looked up): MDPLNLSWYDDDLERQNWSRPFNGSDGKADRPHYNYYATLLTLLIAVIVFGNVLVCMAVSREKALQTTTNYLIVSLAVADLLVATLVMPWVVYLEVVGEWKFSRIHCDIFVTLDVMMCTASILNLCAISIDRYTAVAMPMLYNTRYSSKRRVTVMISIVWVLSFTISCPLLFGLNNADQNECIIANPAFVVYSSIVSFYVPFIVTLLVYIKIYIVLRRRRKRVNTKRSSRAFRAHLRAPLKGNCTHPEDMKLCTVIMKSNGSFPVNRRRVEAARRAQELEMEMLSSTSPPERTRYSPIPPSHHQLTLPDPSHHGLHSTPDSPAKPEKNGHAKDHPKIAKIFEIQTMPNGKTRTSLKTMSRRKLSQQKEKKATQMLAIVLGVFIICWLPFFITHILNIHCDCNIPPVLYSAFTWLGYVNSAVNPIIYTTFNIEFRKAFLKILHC

inhibition, active:
Oc1ccc(CN2CCN(c3ncccn3)CC2)cc1 84.3%
O=C(CCN1CCN(C/C=C/c2ccccc2)CC1)Nc1ccccc1Cl 31.9%
COc1ccccc1/C=C/CN1CCC(CO)(Cc2ccccc2)CC1 53.2%
Cc1cc(CNC(=O)c2cccc([N+](=O)[O-])c2)c2ccccc2n1 49.1%
COc1ccc(-n2c(SCC(=O)NCc3cccs3)nnc2-c2ccoc2C)cc1 42.5%
CN1CCN(CCCCOc2ccccc2-c2ccccc2)CC1 69.9%
CCOC(=O)CN1C(=O)C(=O)c2cc(C)ccc21 37%
CC(C)=CCC/C(C)=C/C(=O)O 55.4%
COc1cccc(N2CC(NC(=O)c3ccc4ccccc4c3)CC2=O)c1 (configuration not stated) 34.4%
O=C(Cc1csc(Nc2nc(=S)[nH]c3ccccc23)n1)NCCCN1CCN(c2cccc(Cl)c2)CC1 69.4%
Oc1c(CN2CCN(c3ccc(F)cc3)CC2)cc(Cl)c2cccnc12 49.1%
O=C(NCc1ccccc1CN1CCCC1)c1cccc(S(=O)(=O)Nc2ccc(F)cc2)c1 61.7%
CC(=O)Nc1ccc(S(=O)(=O)Oc2ccc(/C=N/N=C3/NC(=O)C(CC(=O)O)S3)cc2)cc1 (configuration not stated) 35.4%
COc1ccc(OC)c(CNC(=O)Cn2nc(C)c3c(C)n(-c4ccc(C)cc4)nc3c2=O)c1 30%
CC(C)n1ncc2c(C(=O)NCc3ccccc3CN(C)C)cc(C3CC3)nc21 79.9%
Cn1c(C(=O)NCCN2CCc3ccccc3C2)cc2c(=O)[nH]c3ccccc3c21 32.3%
COc1ccc(NC(=O)c2cn(-c3ccccc3)nc2SC)cc1 60.7%
OC(COc1ccc2c(c1)CCC2)CN1CCN(c2cccc(Cl)c2)CC1 (configuration not stated) 39.2%

inhibition, inactive:
CC1CCCCC1NC(=O)COC(=O)Cc1ccc(Cl)cc1 (configuration not stated) -14.4%
COc1ccc(-n2nnnc2SCC(=O)NCc2cccs2)cc1 -2.89%
C=CCN1C(=O)c2ccc(C(=O)N3CCC(C(=O)OCC)CC3)cc2C1=O 2.03%
CC(=O)Nc1ccc(/C=N/NC(=O)c2cccs2)cc1 -20.3%
CSc1ccccc1NC(=O)COC(=O)CCCOc1ccc(C)cc1 5.07%
O=C(CCN1CCN(C/C=C/c2ccccc2)CC1)Nc1cccc(F)c1 -21%
COC(=O)C1=CO[C@@H](O[C@@H]2O[C@H](CO)[C@@H](O)[C@H](O)[C@H]2O)C2C1C[C@H](O)[C@@H]2C (some centres not stated) -6.47%
O=S(=O)(c1ccc(Br)cc1)c1nc(-c2ccccc2)oc1NCc1cccnc1 9.02%
O=C(NC1CCCCCC1)C1CCN(C(=O)c2ccc(Cl)cc2)CC1 -21.8%
Cc1ccc([C@@H]2CC=C(C(=O)O)[C@H](c3cccc(Cl)c3)N2S(=O)(=O)c2ccc(C)cc2)cc1 10.4%
COc1ccc(NC(=O)CSc2nc(C)cs2)cc1 7.3%
COc1ccccc1S(=O)(=O)NCc1ccc(C(=O)N(C)Cc2ccc(F)cc2)cc1 -9.99%
O=C1c2oc3ccc(Br)cc3c(=O)c2C(c2cccc(F)c2)N1CCO (configuration not stated) 24.1%
CNS(=O)(=O)c1cccc(C(=O)OCCCC(=O)c2ccccc2)c1 -4.56%
COc1ccccc1CNC(=O)c1ccc(CS(=O)(=O)c2ccccc2)o1 22.7%
O=C(O)c1cc(S(=O)(=O)Nc2ccc3cn[nH]c3c2)ccc1Br -28.4%
COc1ccccc1NS(=O)(=O)c1ccc(C(=O)N2CCN(c3ccccc3O)CC2)cc1 -20.7%
CN(C(=O)COC(=O)c1ccc(Br)o1)c1c(N)n(Cc2ccccc2)c(=O)[nH]c1=O 1.2%
O=C(CN1C(=O)CCC1=O)Nc1ccc(S(=O)(=O)N2CCOCC2)cc1 10.1%
COC(=O)[C@]1(C)CCC[C@@]2(C)C3CC[C@]4(OC(C)=O)C[C@@]3(CCC21)CC4=NO (some centres not stated) 2.69%
COc1ccc(-c2cc(C(=O)NCCCN3CCCC3=O)c3ccccc3n2)cc1OC 13.7%
CN(CC(=O)NCc1ccc2c(c1)OCO2)CC(=O)Nc1ccc(F)c(F)c1F -25.8%
Cc1ccc(C(=O)OCC(=O)Nc2ccc(Cl)cn2)cc1S(=O)(=O)N1CCOCC1 -15.2%
COc1ccc(NC(=S)N2CCC(NC(=O)c3cccc(F)c3)CC2)cc1 -6.43%
O=C(COC(=O)CNC(=O)c1ccco1)Nc1ccc(F)cc1 -3.88%
O=C(Nc1ccc(F)cc1)N1CCN(c2ccc(F)cc2)CC1 -1.72%
CCOc1cc2[nH]c(=O)n(Cc3ccc(C(=O)NCCCN4CCCC4=O)cc3)c(=O)c2cc1OCC 9.71%
Cc1ccc2[nH]c(=O)c(CN3CCCCC3)c(-c3ccccc3)c2c1 -4.98%
CCN(CC)CCCNC(=O)c1ccc2c(=O)n(Cc3ccc4c(c3)OCO4)c(=S)[nH]c2c1 16.5%
CSc1ccc(CCNC(=O)CS(=O)(=O)Cc2nc(-c3ccccc3F)oc2C)cc1 -16.4%
CCCC(NCC(=O)Nc1ccccc1C(=O)NC1CC1)c1ccccc1 (configuration not stated) -15.9%
CCS(=O)(=O)N1CCC(C(=O)N2CCN(c3ccccc3)CC2)CC1 -2.98%
O=c1cc(CN2CCN(c3cccc(Cl)c3)CC2)c2cc3c(cc2o1)CCCC3 -7.58%
COc1ccc(-c2cc(C(=O)N(C)CC(=O)Nc3ccccc3Cl)c3ccccc3n2)cc1OC 1.05%
CC(=O)c1cccc(NC(=O)CN2C(=O)c3cccnc3Oc3ccc(Cl)cc32)c1 8.77%
Nc1c(NCCc2ccccc2)c2ccccc2oc1=O -22.5%
Cc1ccc2nc(SCC(=O)N3CC(C)OC(C)C3)nc(=O)n2c1 (configuration not stated) -3.68%
Cc1ccc(NC(=O)Cn2c(C)csc2=O)cc1 -14.9%
CCN(CC(=O)Nc1cc(Cl)ccc1C)C(=O)CSCc1ccc(C)cc1 -3.18%
CC(Sc1ncnc2c1cnn2-c1ccccc1)C(=O)Nc1ccc(N2CCOCC2)cc1 (configuration not stated) 8.83%
CC(=O)Nc1ccc(S(=O)(=O)N2CCC(C(=O)N[C@@H](Cc3ccccc3)C(=O)O)CC2)cc1 -23.4%
COCCN(C(=O)CC1CCCCC1)c1c(N)n(CC(C)C)c(=O)[nH]c1=O -47.9%
Cn1c(SCC(=O)c2cccs2)nnc1-c1ccco1 -10.8%
O=C(NCCS(=O)(=O)N1CCN(c2ccccc2)CC1)c1ccco1 9.95%
CC(C)(C)OC(=O)NCCCCCNC(=O)c1[nH]cnc1C(=O)Nc1nccs1 -7.74%
CCCCN(CCCC)CC(O)Cn1c2ccccc2c(=O)c2ccccc21 (configuration not stated) 0.545%
Cc1ccc2cc(CCNC(=O)c3ccc4c(c3)OCO4)c(=O)[nH]c2c1 -22%
CCOc1ccc(CC(=O)NCCS(=O)(=O)N2CCN(c3ccccc3)CC2)cc1 -11.3%
CC(=O)c1ccc(OCCCC(=O)Nc2ccc(C)c(S(=O)(=O)N3CCOCC3)c2)cc1 6.79%
O=C(Nc1ccc(-c2nnc(-c3ccccc3)o2)cc1)C1CCCO1 (configuration not stated) -12.9%
C=CCN(CC=C)CCOc1ccccc1[N+](=O)[O-] 6.41%
CCOc1ncccc1C(=O)OCC(=O)N1c2ccccc2CC1C (configuration not stated) -9.6%
COc1cccc(CNC(=O)CCC2CCCN(C(=O)c3ccc(F)c(Cl)c3)C2)c1 (configuration not stated) 7.84%
CCCSc1ncccc1C(=O)O -16.5%
CN(C)C(CNC(=O)c1cccc(S(=O)(=O)Nc2ccc(Br)cc2)c1)c1ccco1 (configuration not stated) 22.1%
COc1ccc([N+](=O)[O-])cc1N(CC(O)Cn1nnc2ccccc21)S(=O)(=O)c1ccc(C)cc1 (configuration not stated) 12.1%
CN(Cc1ccccc1F)C(=O)C(Cc1ccccc1)NC(=O)c1ccccc1 (configuration not stated) -5.32%
COc1ccc(NC(=O)CN(C)C(=O)c2cccc(S(=O)(=O)N3CCN(c4ccccc4)CC3)c2)cc1 -9.07%
COCCn1cnnc1SCC(=O)Nc1cccc(S(=O)(=O)N2CCCCC2)c1 3.75%
COc1cc2ccccc2cc1C(=O)Nc1ccncc1 5.03%
C=CCc1ccc(OCC(O)CN2CCN(Cc3ccccc3)CC2)c(OC)c1 (configuration not stated) 0.147%
S=C(NCCc1ccccc1)NCc1ccccc1Cl -2.45%
CCCCn1c(O)c(N=NC(=O)Cn2c(C(F)(F)F)nc3ccccc32)c2ccccc21 16.8%
Nc1cc(N)nc(SCC(=O)Nc2cccc(S(=O)(=O)N3CCCCC3)c2)n1 3.49%
COc1ccccc1N1CCN(CCCCOc2ccc(F)cc2)CC1 1.05%
COc1ccc(-c2cc(C(=O)NCCCn3ccnc3)no2)cc1 3.91%
NS(=O)(=O)c1ccc(NC(=O)COC(=O)c2cc3ccccc3oc2=O)cc1 -18.7%
CCOCCn1[nH]c2ccccc2c1=O 9.72%
O=C(NCCN1CCN(Cc2ccccc2)CC1)c1cc2c(=O)[nH]c3ccccc3c2s1 -24.6%
COC(=O)CCC(=O)N1CCCC(CO)(Cc2ccccc2)C1 (configuration not stated) 3.17%
CCN(c1ccccc1)S(=O)(=O)c1cc(C(=O)NCc2ccccn2)ccc1C -6.91%
COc1ccccc1OCCNC(=O)C(CCSC)NC(=O)COc1ccccc1 (configuration not stated) 0.971%
CN(CC(=O)Nc1ccc(F)c(F)c1F)C(=O)Cn1cnc2c1c(=O)n(C)c(=O)n2C 2.66%

inhibition, -5.26% (inactive) and 43.4% (active):
COC(=O)[C@H]1[C@H]2C[C@H]3c4[nH]c5ccccc5c4CCN3C[C@@H]2CC[C@@H]1O
